Compound activity deposited in PubChem by National Center for Advancing Translational Sciences (NCATS).
Hits are enriched below; roughly 21% of the tested compounds scored in any of these assays.
Pf growth 48h – P. falciparum growth inhibition at 48 hours (one generation). P. falciparum luciferase growth in erythrocytes, 48 h. Potency, µM (top dose mostly 28.7 µM), without a hit: top-dose activity change, negative = inhibition, hits mostly inhibitors. 310,000 compounds, 5.9% hits; also: potency is read from the fitted curve at half-maximal effect; % is scaled to controls: 0 for no effect and ±100 for the full control effect
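Read-out is firefly luciferase luminescence from an integrated reporter in P. falciparum, so falling signal marks reduced parasite growth. Infected erythrocytes were at 2% hematocrit and 0.1% parasitemia (final) in Albumax-supplemented RPMI 1640.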
HCV inhibitor – inhibitors of hepatitis C virus infection | Potency, µM (titrated, usually from 41.8 µM), for inactives: at the highest dose activity change, negative = inhibition, hits mostly inhibitors | Huh7.5.1 HCVcc-Cre infection, luciferase reporter, 44 h | 340,000 compounds, 3.4% hits; also: potency is read from the fitted curve at half-maximal effect; % is scaled to controls: 0 for no effect and ±100 for the full control effect
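Compounds are dispensed onto cells plated 4 h earlier at 1,000 per well, with HCVcc-Cre virus (about 0.5 moi) added next. Following 44 h of culture, luminescent signal is measured for 15 sec after 15 min with substrate at room temperature.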
Pf growth 96h – P. falciparum growth inhibition at 96 hour, primary screen for plastid delayed-death inhibitors. P. falciparum luciferase reporter growth, 96 h. Potency, µM (top dose mostly 28.7 µM), for inactives: at the top dose activity change, negative = inhibition, usual class: inhibitors. 320,000 compounds, 6.9% hits. AID 504834; also: potency is read from the fitted curve at half-maximal effect; % is scaled to controls: 0 for no effect and ±100 for the full control effect
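Compounds incubated with erythrocytes infected by luciferase-expressing P. falciparum (2% hematocrit, 0.05% parasitemia final) for 96 hours, 37 C in 5% CO2. Growth inhibition scored as decreased luciferase luminescence.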
Shiga toxin inh – blocks Shiga toxin action in Vero cells. inhibition, % at 38.7 µM. Vero cells, Shiga toxin protein synthesis inhibition reporter. 290,000 compounds, 9.2% hits; in the data active = inhibition mostly above about 28%, no sharp cut-off; inactive = mostly below about 43%; also: 0% is about no effect
AMA1-RON2 inh – disrupts binding of P. falciparum AMA1 to RON2; AlphaScreen AMA1-biotinylated RON2 peptide binding; Potency, µM (highest dose often 58.2 µM), for inactives: top-dose activity change, negative = inhibition, most hits filed as inhibitors; 360,000 compounds, 0.2% hits; AID 720542;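 also: potency is read from the fitted curve at half-maximal effect; 0% = vehicle wells and -100% = peptide control; nearly all actives have a fitted effect of over 45% in size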
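AMA1 (3D7) with his tag at 25 nM final met compounds first, then biotinylated RON2 peptide at 25 nM; detection used donor plus acceptor beads, 10 µg/mL apiece, read by AlphaScreen after 30 min at room temperature.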
CHX counter – counter-screen for Shiga toxin inhibitors: cycloheximide protein synthesis inhibition; cell reporter, cycloheximide protein synthesis inhibition counterscreen; max response, %; 300,000 compounds, 12% hits; in the data active = max response mostly above about 13%, no sharp cut-off; inactive = mostly below about 14%; also: read at 38.3 µM for the half of the compounds with a filed dose; 0% is about no effect
Starred values were filed as active, the others as inactive; i = inactive; u = inconclusive; x = no result given; ! = not confirmed by another sample; [ ] = dose if it differs, or a comment. Unless noted, calls follow the shape of the dose curve; as a rule, active = well fitted curve in the direction sought with a large enough effect; inconclusive = small, poorly fitted or top-dose-only effect, or another doubt; inactive = no such curve, though single readings can be large; an effect the other way counts as inactive or inconclusive.

SMILES	Pf growth 48h	HCV inhibitor	Pf growth 96h	Shiga toxin inh	AMA1-RON2 inh	CHX counter
O=C(Cc1cc(=O)[nH][nH]1)N/N=C/C(Cl)=C/c1ccccc1	1.17µM*!	16.7%	62.1%	-9.7	9.8%	-1.2
Cc1ccc(N(CC(=O)NCc2ccc(Cl)cc2)S(C)(=O)=O)cc1	u	1.5%	0.0%	x	6.6%	7.7
O=C(c1ccc(Cl)c(S(=O)(=O)NCc2ccco2)c1)N1CCN(c2ccccc2F)CC1	x	-44.9%	u	-4.6	-3.7%	13.9
O=C(Nc1ccc(O)c2c(=O)cc(-c3ccccc3Cl)oc12)c1ccc(Cl)cc1Cl	1.8%	11.1%	u	-10.9	-1.4%	-1.8
Cc1nc2ccc([N+](=O)[O-])cc2nc1C	8.6%	4.3%	28.0%	-15.9	-3.9%	12.0
Cc1cccn2c(=O)c(/C=C(\C#N)S(=O)(=O)c3ccccc3)c(N3CCN(Cc4ccccc4)CC3)nc12	u	7.8%	14.7µM*	14.8	-0.4%	1.4
CCCC(=O)NC(c1ccc(Cl)cc1Cl)c1ccc2cccnc2c1O (stereo not drawn)	u	u	17.0%	31.2	82.5%	-2.2
O=C(c1ccccc1)N1N=C(c2ccccc2)CC1c1cccs1 (stereo not drawn)	u	-21.0%	u	-14.2	-8.1%	9.5
O=C(CNC(=O)c1ccc(Cl)cc1)OCC(=O)c1ccc2c(c1)OCCO2	x	22.8%	1.5%	37.5	-8.7%	44.9*
CCC(C)NCCOCCOc1ccc(Cl)c2ccccc12 (stereo not drawn)	u	u	13.0%	-23.9	-11.8%	4.8
CN(CC(=O)NCCC1=CCCCC1)S(=O)(=O)c1ccc2c(c1)c(=O)n(C)c(=O)n2C	x	-22.2%	164.5%	-20.4	-6.9%	-10.7
Cc1ccc(SCC(=O)N2CCc3ccccc32)cc1	77.2%	11.4%	u	52.6*	5.5%	45.9*
CCC(=O)C1CCCN(C(=O)CCc2nnc(-c3ccc(C(C)=O)s3)o2)C1 (stereo not drawn)	10.9%	0.9%	56.9%	97.7*	6.0%	40.4*
Nc1cc(C(=O)OCC(=O)NCCNC(=O)COC(=O)c2ccc(Cl)c(N)c2)ccc1Cl	2.5%	8.0%	-28.9%	-4.2	3.8%	-9.4
Cc1ccc(C)c(OCC(=O)N2CCCN(C)CC2)c1	0.9%	11.1%	31.2%	-1.6	-1.2%[11.6 µM]	-2.1
O=C(Nc1cccc(F)c1)N1CCCC(CNS(=O)(=O)Cc2ccccc2)C1 (stereo not drawn)	8.5%	10.4%	5.22µM*	21.0	10.4%	5.3
CCOC(=O)COc1cccc(C2NC(=O)c3ccccc3O2)c1 (stereo not drawn)	-1.3%	7.2%	206.1%	-4.7	-6.3%	-1.3
CCCCNC(=O)C1CCN(S(=O)(=O)c2c(C)noc2/C=C\c2ccc(OC)cc2)CC1	x	-3.1%	10.4µM*	-8.5	24.0%	-4.4
COc1cccc(C(c2sc3nc(C)nn3c2O)N2CCN(C(=O)c3ccco3)CC2)c1 (stereo not drawn)	-16.9%	13.2%	-14.9%	17.0	2.8%	1.1
CCCC(=O)Nc1nnc(S(=O)(=O)N(CC)c2ccc(OC)cc2)s1	12.0%	-4.9%	26.8%	-8.3	1.8%	10.5
C[C@H]1CN([C@@H](C)CO)C(=O)CCCn2cc(nn2)CO[C@@H]1CN(C)S(C)(=O)=O	x	x	x	x	14.2%	x
O=C1Nc2ccc(F)cc2C12OCCO2	38.0%	-1.1%	-5.3%	-5.4	-12.2%	-1.2
CC(C)c1ccccc1-n1c(SCc2cc(=O)oc3ccc4ccccc4c23)nnc1-c1cccnc1	13.1µM*	u	8.28µM*	-7.6	-21.1%	-1.7
O=C(Nc1ccc(F)cc1F)c1csc(-c2cccs2)n1	i	6.4%	i	117.6*	1.0%	47.7*
CCOC(=O)c1cnc2ccc(C(=O)OC)cc2c1Nc1ccc2c(c1)OCCO2	u	u	10.4µM*	-3.3	0.7%	-2.5
SMILES	Pf growth 48h	HCV inhibitor	Pf growth 96h	Shiga toxin inh	AMA1-RON2 inh	CHX counter
CCOc1ccc(CCN2C(=S)N([C@@H](Cc3ccc(O)cc3)CN3CCCC3CN3C(=S)NC[C@@H]3Cc3ccc(O)cc3)C[C@@H]2CC(C)C)cc1 (stereo partly drawn)	x	4.47µM*	x	x	40.3%	x
COc1ccc(CCNc2nc(-c3ccc(F)cc3)c(CC(=O)O)s2)cc1OC	-10.4%	3.3%	u	-7.4	-1.9%	-2.5
Cc1cccc2c(N)c3c(nc12)N(C)CC3	5.5%	-27.6%	-9.1%	5.5	-6.5%	1.8
CCC(=O)OCC(=O)C1(OC(=O)CC)[C@H](C)C[C@H]2[C@H]3[C@H]([C@@H](O)C[C@@]21C)[C@@]1(C)C=CC(=O)C=C1C[C@H]3Cl (stereo partly drawn)	u	20.2%	-0.2%	x	15.1%	x
CC(=O)N1CCc2cc(Br)cc(S(=O)(=O)N3CCN(c4ccccn4)CC3)c21	u	9.6%	x	9.9	-5.4%	0.7
CC(C)CNC(=O)C1(C)CCN1C(=O)c1ccc(C(C)(C)C)cc1 (stereo not drawn)	x	x	x	x	-8.8%	x
Cc1ccc(Nc2nnc(SC3CCOC3=O)s2)cc1 (stereo not drawn)	-0.1%	u	37.4%	13.2	3.5%	0.7
O=S(=O)(c1ccccc1)N1CCN(c2nc3ccccc3s2)CC1	28.9%	31.5%	x	24.0	13.7%	11.6
C/C(=N\Nc1cc(N2CCOCC2)nc(C)n1)c1cccc([N+](=O)[O-])c1	u	11.2µM*	56.3%	24.8	-2.1%	-4.0
Clc1ccc(OCc2cn3cccnc3n2)c2ncccc12	53.7%	-1.8%	-33.1%	100.6*	6.0%	34.9*
COC(=O)c1ccc(OCCCCN(C)Cc2ccccc2)cc1	2.7%	-12.1%	-10.3%	x	u	-3.2
CC1(C)CC(=O)c2ccc(OCc3ccc([N+](=O)[O-])cc3)cc2O1	227.7%	-17.2%	252.0%	84.5*	-19.4%	40.4*
CC(=O)Nc1cc2c(cc1Br)OCCO2	2.3%	u	480.3%	-12.1	-5.4%	-1.9
Cc1ccc(C(=O)NC2CCN(S(=O)(=O)c3ccccc3F)CC2)cc1	-5.6%	9.9%	13.1µM*	x	7.8%	-3.6
CCCC[C@H](NC(=O)[C@H](CC(C)C)NC(=O)[C@@H](Cc1c[nH]c2ccccc12)NC(=O)[C@H](Cc1ccccc1)NC(=O)[C@@H](Cc1c[nH]c2ccccc12)NC(=O)[C@H](CC(N)=O)NC(=O)[C@@H](Cc1c(Cl)cccc1Cl)NC(=O)[C@@H]1CCCN1C(=O)[C@H](Cc1ccccn1)NC(=O)[C@@H]1CCCN1C(=O)[C@H](N)CCCCNC(=O)c1cccnc1)C(N)=O	x	x	x	-2.6	x	-8.4
COc1ccc(OCc2cc(C(=O)N[C@H]3CCCCNC3=O)no2)c(Cl)c1	40.0%	25.1%	-24.3%	58.3*	1.6%	49.2*
CCOC(=O)CC1C(=O)NCCN1Cc1ccc(OC)c(OC)c1 (stereo not drawn)	0.4%	16.8%	10.4µM*	-4.3	0.9%	-1.2
Cc1ccc(S(=O)(=O)N2CC3C(=O)CC(c4ccccc4)N(S(=O)(=O)c4ccc(C)cc4)C3CC2c2cccc(Cl)c2)cc1 (stereo not drawn)	x	x	x	x	2.1%	x
Cc1ccc(C(=O)NCCN2CCC(n3c(=O)[nH]c4ccccc43)CC2)cc1C	x	x	x	x	10.4%	x
O=C(NCC(c1ccco1)N1CCCC1)c1cccc(S(=O)(=O)Nc2ccc(F)cc2)c1 (stereo not drawn)	13.1µM*	u	14.7µM*	x	2.4%	x
O=C(NCCC1CC1(Cl)Cl)c1ccc([N+](=O)[O-])cc1 (stereo not drawn)	x	21.6%	19.6%	44.3	-8.7%	24.6*
COc1ccc2nc(NC(=O)c3ccc(NS(=O)(=O)c4cccs4)cc3)sc2c1	-3.9%	1.6%	u	23.3	-19.1%	34.7*
